High-throughput results deposited in PubChem by The Scripps Research Institute Molecular Screening Center.
Compounds with a hit are over-represented: about 2.3% of the library has one in this group of screens.
CHRM1 agonist – human M1 muscarinic receptor agonists, primary screen, Fluo-8 calcium fluorescence, CHO-K1 cells, HTS; CHO-K1 hM1, agonist mode; 0% DMSO, 100% acetylcholine EC100; activation, % at 3 µM; 360,000 tested, 0.33% active; AID 588814, 2011;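 active = activation above the run's mean compound activation plus 3 SD, cut at about 16% in these data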;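 also: peak over basal fluorescence ratio within a 140 s kinetic read after compound addition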
Target sequence (P11229 whole entry, looked up): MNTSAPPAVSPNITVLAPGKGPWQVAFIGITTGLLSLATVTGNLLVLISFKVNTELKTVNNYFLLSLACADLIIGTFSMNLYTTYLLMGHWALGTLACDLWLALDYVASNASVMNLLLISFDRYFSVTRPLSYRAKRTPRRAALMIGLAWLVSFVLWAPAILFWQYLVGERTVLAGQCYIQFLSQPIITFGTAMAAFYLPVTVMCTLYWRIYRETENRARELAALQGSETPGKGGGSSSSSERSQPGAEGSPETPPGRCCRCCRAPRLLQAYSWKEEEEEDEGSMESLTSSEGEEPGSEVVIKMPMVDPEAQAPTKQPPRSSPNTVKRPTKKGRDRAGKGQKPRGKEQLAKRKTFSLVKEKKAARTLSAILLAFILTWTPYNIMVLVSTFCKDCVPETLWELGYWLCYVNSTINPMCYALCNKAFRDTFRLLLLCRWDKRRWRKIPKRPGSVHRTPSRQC
M1 PAM – human M1 muscarinic receptor positive allosteric modulators, primary screen, CHO-K1 cells, Fluo-8 calcium fluorescence, 1536-well | Muscarinic acetylcholine receptor M1 (Homo sapiens), P11229 | CHO-K1 hM1, ACh EC20; 0% = ACh EC20, 100% = maximal ACh | activation, % at 3 µM | 360,000 tested, 0.088% active; in the data active = activation above about 19%, passing the limit was not always enough
M1 PAM parental – nonselective calcium activators in parental CHO-K1 cells, primary screen, counter-screen for M1 PAM project, cell-based, Fluo-8 calcium fluorescence, full deck, 1536-well; ATP EC20; 0% at ATP EC20, 100% at ATP max; activation, % at 3 µM; 360,000 tested, 0.02% active;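 active = activation above the run cutoff, the mean activation of all test compounds plus 3 SD, cut at about 40% in these data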;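 also: peak over basal fluorescence ratio in a 140 s read after ATP addition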
M1 ag parental – counter-screen for M1 agonists: effect in parental CHO-K1 cells. activation, % at 3 µM. AID 602248, 2012. 360,000 tested, 0.48% active. Fluo-8 calcium fluorescence; scaled to maximal ATP response, vehicle zero; in the data active = activation above about 15%;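 also: untransfected CHO-K1 host cells lacking M1 receptor as counterscreen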
M1 antag – human M1 muscarinic receptor antagonists, primary screen, CHO-K1 cells, Fluo-8 calcium fluorescence, 1536-well; CHO-K1 hM1, ACh EC80 antagonist; Muscarinic acetylcholine receptor M1 (Homo sapiens), P11229; 360,000 tested, 1.3% active; inhibition, % at 3 µM;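 active = percent inhibition above its own plate's cutoff, namely the mean of that plate's compound wells plus 3 SD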;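 also: peak over basal fluorescence ratio during 140 s after agonist addition; 0% = ACh EC80 plus DMSO and 100% = DMSO alone without agonist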
CHO-K1 Ca antag – counter-screen for M1 antagonists: effect in parental CHO-K1 cells | ATP-induced calcium, Fluo-8 fluorescence | inhibition, % at 3 µM | 360,000 tested, 0.6% active | AID 602250;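 active = inhibition above a per-plate cutoff, the plate's mean sample inhibition plus 3 SD, cut at about 24% in these data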;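 also: 0% = DMSO plus EC80 ATP and 100% = DMSO alone without ATP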
Active calls of the source: *; x = not tested or not shown.

SMILES	CHRM1 agonist	M1 PAM	M1 PAM parental	M1 ag parental	M1 antag	CHO-K1 Ca antag
CC(C)(C)c1ccc(NC(=O)C2=CN3CCS(=O)(=O)N=C3C=C2)cc1	-8	8	8	1	-9	-7
CN(CC(=O)Nc1cccc(F)c1)C(=O)c1cc([N+](=O)[O-])ccc1N1CCCCC1	-5	2	-21	1	-10	-12
N#CC(c1nc2ccccc2nc1N1CCCC1)S(=O)(=O)c1ccccc1 (stereo not drawn)	-2	1	-4	1	11	-6
CCOCCc1nnc(NC(=O)C2CC(=O)N(c3ccc(OCC)cc3)C2)s1 (stereo not drawn)	-4	6	6	0	-4	-12
CC1CC(C)CN(C(=O)COC(=O)COc2ccc(C#N)cc2)C1 (stereo not drawn)	2	-3	20	1	2	-6
Nc1nnc2cc(Cl)ccc2n1	8	28*	-5	0	-16	-22
Cc1ccc(-n2c(C)nc3c(cnn3-c3ccc(C)c(C)c3)c2=O)cc1C	-5	-8	19	2	10	-6
COc1ccc(C2(C)NC(=O)N(CC(=O)c3cc(C)n(C4CC4)c3C)C2=O)cc1 (stereo not drawn)	40*	5	4	30*	0	4
O=C(c1cnn2c(C(F)F)cc(-c3ccccc3)nc12)N1CCN(Cc2ccc3c(c2)OCO3)CC1	-5	-7	-8	3	12	0
CC(=O)c1c(C)[nH]c(C(=O)CN2CCN(S(=O)(=O)c3ccccc3F)CC2)c1C	2	-14	-4	14	15	-14
CC1CCN(CC(=O)N2CCN(c3ccccc3)CC2)CC1	-8	-7	11	0	-1	-5
COC(=O)c1ccc(CN2CCC(n3nccc3NC(=O)C3CCCC3)CC2)cc1	21*	-8	-13	0	4	5
CCN1/C(=C\c2ccc3cc(C)ccc3[n+]2CC)Sc2cc(C)c(C)cc21	13	-12	-4	18*	52*	35*
CC(C)C(=O)Nc1ccc(Br)cc1Cl	-11	1	-13	-2	-3	56*
NNC(=O)CS(=O)(=O)CS(=O)(=O)CC(=O)NN	-1	2	-20	-1	-2	72*
COc1ccc(S(=O)(=O)N2CCN(C(=O)C3COc4ccccc4O3)CC2)cc1 (stereo not drawn)	-6	-28	12	6	89*	-23
CCCC(O)(CCN1CCOCC1)c1ccc(Br)cc1 (stereo not drawn)	-7	-28	7	0	78*	-15
COc1ccc(NC(=O)c2cccc(N3C(=O)NC4CC3(C)Oc3ccccc34)c2)cc1 (stereo not drawn)	-3	8	11	2	-10	-4
O=C1N[C@@H](c2ccccc2)COC(=O)[C@@H](Cc2ccc(F)cc2)CC/C=C/C[C@H]1CC(=O)N(CCO)Cc1ccccc1	2	-10	-3	7	28*	11
Cn1cc(CNCc2ccc(OC(F)(F)F)cc2)c(-c2ccc3c(c2)OCCO3)n1	5	-10	4	12	33*	22
O=C(CN1C(=O)NC2(CCCCC2)C1=O)N1CCOCC1	1	15	9	1	-17	-12
CCOC(=O)N1CCC(NC(=O)CS(=O)Cc2nc(-c3ccc(C)cc3)oc2C)CC1 (stereo not drawn)	-4	1	11	1	-2	-5
CSc1ccccc1-c1ccc2nccn2c1	-9	-25	-4	1	35*	19
Cc1ccc(C(=O)c2cn[nH]c2-c2cc(Cl)ccc2O)cc1	-2	-4	16	19*	10	0
CC1(C)Cc2c(sc3ncn(N)c(=N)c23)CO1	0	9	-4	-1	-16	27*
O=C1/C(=C/c2cccc(F)c2)Oc2cc(O)ccc21	7	-2	-7	15*	-1	-14
Cc1cccc(-n2cnc3cc(C(=O)NCC4CCCO4)ccc32)c1 (stereo not drawn)	-4	-3	9	1	2	-8
